Data as given in PubChem BioAssay (NCI).
About 79,000 compounds went through this panel and 15% of them were active in at least one assay; those are over-represented in the sample as a whole. The source made the active and inactive calls. Rule as the data show it: active = growth inhibition above about 70%; inactive = the rest.

Experiment: NCI Yeast Anticancer Drug Screen. Data for the rad18 strain (AID 177)
Conditions: S. cerevisiae rad18 mutant growth inhibition, stronger effect = higher value
Procedure: Growth inhibition of yeast strains with defined genetic alterations is measured as a screen for potential anti-cancer activity. Selected strains with alterations in DNA damage repair or cell cycle control were exposed to compounds and growth inhibition was measured relative to vehicle treated controls. The strain used in this assay is rad18

Measured: growth inhibition

CN(C)CCOc1ccc2c(c1)C/C(=C/c1ncc([N+](=O)[O-])n1C)C2=O
active: at 1.2 µM 83% | at 3.7 µM 90% | at 11.0 µM 91% | at 33.0 µM 94% | at 100.0 µM 92%

CC(CC(C)(C)[N+](C)(C)C)[N+](C)(C)C (stereo not given)
inactive: at 1.2 µM 11% | at 3.7 µM 8% | at 11.0 µM 14% | at 33.0 µM 15% | at 100.0 µM 20%

CC1=NN(c2cccc(Cl)c2)C(=O)C1
inactive: at 1.2 µM -47% | at 3.7 µM -34% | at 11.0 µM -22% | at 33.0 µM -20% | at 100.0 µM 8%

c1ccc2c(c1)C(=NCCCN1CCCCCC1)c1cccn1-2
inactive: at 1.2 µM -1% | at 3.7 µM 1% | at 11.0 µM 4% | at 33.0 µM 1%
active: at 100.0 µM 98%

O=C(O)CNc1ccc(Cl)c(Cl)c1
active: at 33.0 µM 76% | at 100.0 µM 98%
inactive: at 1.2 µM -2% | at 3.7 µM -4% | at 11.0 µM 2%

CC(=O)Oc1ccc2c(c1)Cc1cc(N=C3C=CC(=O)O3)ccc1-2
active: at 11.0 µM 97% | at 33.0 µM 98% | at 100.0 µM 96%
inactive: at 1.2 µM 15% | at 3.7 µM 50%

COc1ccccc1N=NC(C(=O)c1ccccc1)C(=O)c1ccccc1
inactive: at 1.2 µM -5% | at 3.7 µM 10% | at 11.0 µM 9%
active: at 33.0 µM 96% | at 100.0 µM 98%

CCNc1nnc(CSc2nc(-c3ccccc3)c(-c3ccccc3)[nH]2)s1
inactive: at 1.2 µM 12% | at 3.7 µM 16% | at 11.0 µM 13%
active: at 33.0 µM 89% | at 100.0 µM 79%
